# Source: PubChem (National Center for Advancing Translational Sciences (NCATS))
# Rows were chosen to be rich in hits. Some 6.1% of all compounds tested hit in one or more screens of this group.
# D1 antag: human D1 dopamine receptor antagonism; activity change, negative = inhibition, % at 10 µM; AID 504652; HEK293 TREx D1 cells, calcium flux, dopamine EC80; active compounds read low; 360,000 compounds, 3.2% hits; P21728; in the data active = activity change below about -30%; note: % is set by controls: 0 for no effect and ±100 for the full control effect
# Target sequence (P21728 whole entry, looked up): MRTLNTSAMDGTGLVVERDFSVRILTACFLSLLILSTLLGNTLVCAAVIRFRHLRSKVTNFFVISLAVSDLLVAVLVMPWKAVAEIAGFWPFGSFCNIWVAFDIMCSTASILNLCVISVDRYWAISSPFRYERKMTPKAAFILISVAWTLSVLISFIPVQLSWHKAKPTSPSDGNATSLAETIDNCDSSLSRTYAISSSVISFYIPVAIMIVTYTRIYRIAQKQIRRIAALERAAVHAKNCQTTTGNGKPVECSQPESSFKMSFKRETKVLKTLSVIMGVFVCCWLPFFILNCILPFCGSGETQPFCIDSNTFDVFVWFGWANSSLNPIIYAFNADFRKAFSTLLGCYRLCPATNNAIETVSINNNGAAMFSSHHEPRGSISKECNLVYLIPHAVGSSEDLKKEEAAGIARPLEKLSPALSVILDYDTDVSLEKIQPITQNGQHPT
#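 Using tetracycline-induced force-coupled D1 Hek293 cells and a calcium dye, signals were followed for 180 s after compound, then for 180 s after EC80 dopamine, to detect inhibitors.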
# D1 PAM: potentiators of human D1 dopamine receptor | P21728 | HEK293 TREx D1 cells, calcium flux, dopamine EC20 potentiation | potentiation, % at 10 µM | 360,000 compounds, 0.036% hits | AID 504651; in the data active = potentiation above about 30%; note: 0% is about no effect
# DRD3 antagonist: blocks the human D3 dopamine receptor; P35462; D3R cells, DiscoveRx beta-arrestin luminescence, antagonist mode; active compounds read low; max response, negative = inhibition, %; 360,000 compounds, 2.5% hits; in the data active = max response below about -50%; inconclusive = no clear call, values can overlap the other calls; note: % is set by controls: 0 for no effect and ±100 for the full control effect
#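 Cells expressing the human receptor were seeded at 1500 cells/well, incubated overnight at 37 degrees C in 5% CO2, then exposed to library compounds with dopamine controls for 90 minutes at 37 degrees C before luminescent detection.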
# D3 ag: agonists of human D3 dopamine receptor. P35462. D3R DiscoveRx beta-arrestin cells, luminescence, 90 min. max activation, %. 410,000 compounds, 0.58% hits. AID 652048; in the data active = max activation above about 30%; note: 0% is about no effect
#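 Agonist mode: compounds and dopamine controls were applied to plated cells for 90 min at 37 degrees C after an overnight attachment at 1500 cells/well. Luminescent read-out followed 30 - 60 minutes at room temperature with DiscoveRx detection reagent.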
# ERG Ets-DNA blk: blocks human ERG Ets domain binding to DNA; P11308; fluorescence polarization, His-ERG Ets domain / labelled DNA; Potency, µM (highest dose often 76.9 µM), for inactives: top-dose FP activity, negative = inhibition, actives largely listed as inhibitors; 370,000 compounds, 0.028% hits; AID 624246; active = well fitted inhibition curve with a large enough effect in the polarisation, with a control signal flat; inconclusive = small, poorly fitted or top-dose-only effect, or effect the other way, or a change in a side signal; inactive = no such curve, though single readings can be large or run the other way; the % refers to the polarisation;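 note: polarization taken with two DNA probes labelled with fluorescein and Texas red; potency is the fitted concentration of half-maximal effect; % of control where 0% means no effect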
#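 His-tagged ERG Ets domain (1 uM in the protein solution; 300mM KCl, 50mM Tris-HCl, 1mM EDTA, 1mM DTT, pH 7.5) received compound, then a probe mix of 5 nM fluorescein-DNA and 100nM Texas-615-DNA. Fluorescence polarization was read for both dyes.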
# D1 agonist: agonists of human D1 dopamine receptor | 360,000 compounds, 1% hits | HEK293 T-REx D1 cells, calcium flux, agonist mode | AID 504660 | activation, % at 2 µM; in the data active = activation above about 30%; note: 0% is about no effect
#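 Agonism was scored from calcium flux recorded over 180 s (1 read/s) after pintool compound addition, following a 10-cycle baseline. Cells were inducible force-coupled HEK293 TREx D1, plated overnight at 30 C and loaded with no-wash calcium dye.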
# * hit, by the source's call; ? = inconclusive; / = not tested or not shown; ! = not active in a repeat.
SMILES,D1 antag,D1 PAM,DRD3 antagonist,D3 ag,ERG Ets-DNA blk,D1 agonist
C[C@]12Cc3nonc3C[C@@H]1CC[C@@H]1[C@@H]2CC[C@@]2(C)[C@H]1CC[C@]2(C)O,/,/,/,3,/,/
O=C(CN1CCOCC1)c1cccc2ccccc12,-11,-1,-55*,-7,-7%,1
CC(=O)Nc1ccc(OC(=O)N(C)c2ccccc2)cc1,12,-3,12,-3,11%,3
C[C@H]1CN([C@@H](C)CO)C(=O)CCCn2nncc2CO[C@@H]1CN(C)C(=O)Oc1ccccc1,/,/,11,1,/,/
COc1cc(CCN)cc(OC)c1OC,/,/,/,7,/,/
O=C(Nc1ccc(Cl)cc1C(=O)c1ccccc1Cl)c1ccco1,-39*,-7,-16,-12,-7%,2
Cc1cc(C(C#N)c2ccc(Cl)cc2)c(Cl)cc1NC(=O)c1cc(I)cc(I)c1O (stereo unspecified),-33*,-7,14,14,11%,13
CCOC(=O)c1c(C=O)c2ccccc2n1Cc1ccccc1F,7,5,7,-7,14%,14
O=C(c1cc(F)ccc1F)C1CCCN(Cc2cccc(Cl)c2)C1 (stereo unspecified),-1,-4,-79*,-7,-12%,5
COC(=O)C1=C(c2ccc(OCc3ccccc3)cc2)C[C@@H]2CC[C@H]1N2C(=O)NCCCCc1ccccc1,/,/,?,-14,/,/
CN1CCc2nc(SCc3ccccc3Br)c(C#N)cc2C1,-35*,-1,-81*,-11,3%,2
CCCN(CCC)C1CCc2cccc(O)c2C1 (stereo unspecified),/,/,-13,6,-8%,/
O=C(N/N=C/c1c(O)n(CCc2ccc(F)cc2)c(=O)[nH]c1=O)c1ccncc1,24,4,?,-7,-8%,1
CCOC(=O)c1cccc(C2=C(CNC(=O)c3ccc([N+](=O)[O-])cc3)[C@H]3CC[C@@H](C2)N3Cc2ccccc2)c1,/,/,-98*,-17,/,/
O=C(Nc1ccon1)c1cccn(Cc2cccc(Cl)c2)c1=O,12,-3,/,-6,-3%,1
CCCCCCC(Cl)(Cn1ccnc1)c1ccccc1 (stereo unspecified),/,/,11,-24,2%,/
O=C(O)CCCO,/,/,/,7,/,/
CC1=CC2/C=C(\C)CCC(O)C(O)/C=C/C(=O)C23C(=O)NC(CC(C)C)C3C1C (stereo unspecified),21,-3,-74*,-12,3%,-3
COc1cccc(CNCCc2c[nH]c3ccccc23)c1,-1,-1,-54*,-21,4%,4
CCN(CC)c1ccc(N=Cc2c(O)n(-c3ccccc3C)c(=O)[nH]c2=O)cc1,-8,-3,-13,-16,/,31*
CC(=O)Nc1cc(C(=O)N2CCC3(CC2)OCCO3)ccc1S(=O)(=O)c1ccc(C)cc1,-21,-1,5,5,1%,-2
C[C@](N)(CCP(=O)(O)O)C(=O)O,27,-1,-11,-16,10%,-1
CCCCCc1nc2ccccc2c(=O)n1-c1ccc(Cl)cc1[N+](=O)[O-],-44*,1,19,29,0%,-1
COc1ccc(OC)c(NC(=O)Cn2cc(C(=O)c3ccccc3F)c3ccccc32)c1,-33*,-4,/,1,1%,3
C[C@@H]1[C@@H]2Cc3ccc(O)cc3[C@@]1(C)CCN2CCc1ccccc1,/,/,/,-23,/,/
COC(=O)C1=C(c2cccc(C#N)c2)C[C@@H]2CC[C@H]1N2C(=O)NC1Cc2ccccc2C1,-41*,-5,-12,-13,16%,1
Cn1c(O)c(C=NC2CCN(Cc3ccccc3)CC2)c(=O)[nH]c1=O,-5,-4,-29,-35,4%,0
Cc1ccc(S(=O)(=O)N2Cc3cc(-c4ccccc4)ccc3-n3nncc3C2)cc1,/,/,8,1,/,/
COc1ccc(-n2c(O)c(/C=C/C=Nc3ccccc3)c(=O)[nH]c2=O)cc1,5,-3,-4,2,/,91*
C1=C(c2ccccc2)CCNC1,-29,-12,-52*,-36,0%,3
